Inconclusive results are not listed. A call without a number means that no potency is given here. Activity calls are given as the source filed them. Unless noted, calls come from the whole dose curve; as a rule, active = well fitted curve in the direction sought with a large enough effect in the repeat runs; inconclusive = weak or mixed curves; inactive = no such curve, though single readings can be large; an effect the other way counts as inactive or inconclusive.
Experiments:
[1] = qHTS assay for small molecules that induce genotoxicity in human embryonic kidney cells expressing luciferase-tagged ATAD5 (AID 651632); note: nearly all actives have a fitted effect of over 15% in size
In short: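 Genotoxicity read-out via ATAD5-luciferase: HEK293T cells, 16 hr compound incubation at 37C, Amplite detection.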

[2] = qHTS assay for small molecule agonists of the p53 signaling pathway - cell viability (AID 651633; calls by dose curve; note: nearly all actives have a fitted effect of over 30% in size; note: potency is the fitted concentration of half-maximal effect)
In short: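 Viability counter-read: CellTiter-Glo luminescence (30 min, room temperature) in the same p53RE-bla plates. These plates had been exposed to compounds for 16 h at 37 C.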

[3] = qHTS assay for small molecules that induce genotoxicity in human embryonic kidney cells expressing luciferase-tagged ATAD5 - cell viability (AID 651634; calls by dose curve; note: nearly all actives have a fitted effect of over 25% in size; note: potency is the fitted concentration of half-maximal effect)
In short: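 Live-cell protease activity (CellTiter-Fluor, fluorescence) indicates viability. HEK293T cells with luciferase-tagged ATAD5; 15.5 hr compound treatment at 37C.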

[4] = qHTS assay for small molecule disruptors of the mitochondrial membrane potential - cell viability (AID 720634; calls by dose curve;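 note: human HepG2 liver cancer cells; series mostly up to about 83 µM; nearly all actives have a fitted effect of over 20% in size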)
In short: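 Human hepatoma HepG2 cells were treated for 1 hr with test chemicals, then given m-MPI dye and CellTiter-Glo. Cell viability reflects luminescence proportional to cellular ATP.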

[5] = qHTS assay for small molecule disruptors of the mitochondrial membrane potential (AID 720635); note: potency is the fitted concentration of half-maximal effect
In short: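 Mitochondrial membrane potential tracked with Mito-MPS dye, red aggregates (ex 540/em 590 nm) against green monomers (ex 490/em 535 nm). Compound treatment 1 hr at 37C, dye 30 min in HepG2.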

[6] = qHTS assay to test for compound auto fluorescence at 535 nm (green) in HepG2 cells (AID 720675)
[7] = qHTS assay to test for compound auto fluorescence at 460 nm (blue) in HEK293 cells (AID 720678)
In short: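 Blue-channel (Ex/Em 405/460 nm) intensity measured in HEK293 cultures after overnight compound exposure at 37C; signal expressed relative to triamterene. Cells plated 2,000 per well in 10% dialyzed FBS medium and allowed 4-5 hr to attach.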

[8] = qHTS assay to test for compound auto fluorescence at 590 nm (red) in HEK293 cells (AID 720679)
In short: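 Red-channel autofluorescence (Ex/Em 540/590 nm; Rose Bengal sodium reference) was measured after overnight 37C, 5% CO2 exposure of attached HEK293 cells, 2,000 per well in medium with 10% dialyzed FBS.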

[9] = qHTS assay to test for compound auto fluorescence at 535 nm (green) in HEK293 cells (AID 720680)
[10] = qHTS assay to test for compound auto fluorescence at 535 nm (green) in HEK293 cell free culture (AID 720682)
In short: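 No cells present: wells hold DMEM supplemented with 10% FBS, into which compound or vehicle is pinned. Green emission is then recorded (485 nm excitation, 535 nm emission) and scaled to fluorescein.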

[11] = qHTS assay to test for compound auto fluorescence at 590 nm (red) in HEK293 cell free culture (AID 720683)
In short: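 Red-channel autofluorescence of compounds in culture medium (DMEM, 10% FBS), no cells, measured at 540/590 nm. Rose Bengal sodium is the reference fluorophore for equivalence.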

[12] = qHTS assay to test for compound auto fluorescence at 590 nm (red) in HepG2 cell free culture (AID 720684)
In short: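 Steps: dispense MEM/10% FBS medium, no cells; pin compound or DMSO vehicle; read red channel, Ex/Em 540/590 nm. Output given as Rose Bengal sodium equivalents.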

[13] = qHTS assay to test for compound auto fluorescence at 460 nm (blue) in HepG2 cell free culture (AID 720685)
In short: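 Compound (23 nL) or DMSO pinned into cell-free MEM with 10% FBS; blue fluorescence read at 405/460 nm excitation/emission, expressed as auto-fluorescence equivalency to triamterene.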

[14] = qHTS assay to test for compound auto fluorescence at 460 nm (blue) in HepG2 cells (AID 720687)
In short: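 Blue-channel autofluorescence (Ex/Em 405/460 nm, triamterene-equivalent) was measured after 1 hr compound exposure at 37 C, 5% CO2. Cells were HepG2, plated overnight at 37 C in MEM plus 10% FBS.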

[15] = qHTS assay to test for compound auto fluorescence at 590 nm (red) in HepG2 cells (AID 720674)
In short: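 1 hr compound incubation on HepG2 cells, 37 C, 5% CO2; plate read ex 540 nm / em 590 nm; intensities reported as Rose Bengal sodium equivalents.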

[16] = qHTS assay to test for compound auto fluorescence at 460 nm (blue) in HEK293 cell free culture (AID 720681)
In short: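 Blue fluorescence (Ex 405/Em 460 nm, triamterene-equivalent) was read immediately after pin transfer of compound or DMSO into medium (DMEM, 10% FBS) without cells.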

[17] = qHTS assay to test for compound auto fluorescence at 535 nm (green) in HepG2 cell free culture (AID 720686)
[18] = target: Glucocorticoid receptor (Homo sapiens) (UniProt P04150); experiment: qHTS assay to identify small molecule antagonists of the glucocorticoid receptor (GR) signaling pathway (AID 720692; active = well fitted inhibition curve with a large enough effect in the signal ratio in the repeat runs, not every such curve was filed as active; the % refers to the signal ratio; note: potency is the fitted concentration of half-maximal effect)
Glucocorticoid receptor (Homo sapiens), sequence (P04150 whole entry, looked up): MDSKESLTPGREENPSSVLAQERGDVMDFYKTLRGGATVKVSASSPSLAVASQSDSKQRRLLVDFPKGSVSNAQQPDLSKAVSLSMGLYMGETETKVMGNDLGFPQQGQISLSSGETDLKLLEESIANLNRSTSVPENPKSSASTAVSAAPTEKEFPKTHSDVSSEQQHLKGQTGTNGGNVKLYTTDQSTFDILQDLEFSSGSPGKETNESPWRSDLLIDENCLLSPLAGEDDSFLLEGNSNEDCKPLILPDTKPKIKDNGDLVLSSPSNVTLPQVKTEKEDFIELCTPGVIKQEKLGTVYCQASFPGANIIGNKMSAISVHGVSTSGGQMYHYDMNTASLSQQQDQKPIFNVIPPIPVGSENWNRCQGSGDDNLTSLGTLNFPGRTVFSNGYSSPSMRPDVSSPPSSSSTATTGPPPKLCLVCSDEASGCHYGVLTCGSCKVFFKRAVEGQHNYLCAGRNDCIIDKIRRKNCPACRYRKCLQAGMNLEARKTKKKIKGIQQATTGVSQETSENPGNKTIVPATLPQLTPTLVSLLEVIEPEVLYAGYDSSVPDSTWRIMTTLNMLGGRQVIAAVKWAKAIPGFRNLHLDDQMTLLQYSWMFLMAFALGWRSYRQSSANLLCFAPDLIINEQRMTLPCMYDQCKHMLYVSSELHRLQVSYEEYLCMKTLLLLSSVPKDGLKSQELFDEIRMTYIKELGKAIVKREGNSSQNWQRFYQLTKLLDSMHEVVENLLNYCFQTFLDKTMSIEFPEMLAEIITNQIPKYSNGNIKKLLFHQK
In short: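 Fluorescence from cleaved LiveBLAzer B/G FRET substrate reports GRE-driven beta-lactamase in HeLa cells; compounds are tested against 5 nM dexamethasone (final) over 18 h at 37 C, substrate incubation 2 h at room temperature.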

[19] = target: Glucocorticoid receptor (Homo sapiens) (UniProt P04150); experiment: qHTS assay to identify small molecule agonists of the glucocorticoid receptor (GR) signaling pathway (AID 720691; active = well fitted activation curve with a large enough effect in the signal ratio in the repeat runs, not every such curve was filed as active; the % refers to the signal ratio)
In short: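 Beta-lactamase reporter activity, read as fluorescence intensity, was measured in GR-bla HeLa cells exposed to compounds for 18 h at 37 C and then loaded with LiveBLAzer B/G FRET substrate for 2 h at room temperature.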

| Structure (SMILES) | Potency [1] | Potency [2] | Potency [3] | Potency [4] | Potency [5] | outcome [6] | Potency [7] | outcome [8] | outcome [9] | outcome [10] | outcome [11] | outcome [12] | Potency [13] | Potency [14] | outcome [15] | Potency [16] | outcome [17] | Potency [18] | Potency [19] |
| --- | --- | --- | --- | --- | --- | --- | --- | --- | --- | --- | --- | --- | --- | --- | --- | --- | --- | --- | --- |
| Oc1cccc(Nc2ccccc2)c1 | inactive | inactive | inactive | inactive | 25.4 µM (active) | inactive | inactive | inactive | inactive | inactive | inactive | inactive | inactive | inactive | – | – | – | – | – |
| C1COC1 | inactive | inactive | inactive | inactive | inactive | inactive | inactive | inactive | inactive | inactive | inactive | inactive | inactive | inactive | inactive | inactive | inactive | inactive | – |
| Cc1c(C)c2c(c(C)c1OC(=O)CCC(=O)OCCO)CC[C@@](C)(CCC[C@H](C)CCC[C@H](C)CCCC(C)C)O2 | inactive | 21.1 µM (active) | 23.7 µM (active) | inactive | inactive | inactive | inactive | – | – | inactive | inactive | inactive | inactive | inactive | inactive | inactive | – | 19 µM (active) | – |
| CCN(CC)CCNC(=O)COc1ccc(OC)cc1 | inactive | inactive | inactive | inactive | inactive | inactive | inactive | inactive | inactive | inactive | inactive | inactive | inactive | inactive | inactive | inactive | inactive | inactive | inactive |
| COC(=O)CS | inactive | inactive | inactive | inactive | inactive | inactive | inactive | inactive | inactive | inactive | inactive | – | inactive | inactive | inactive | inactive | inactive | – | – |

Source: PubChem BioAssay (Tox21)
